# Sampled rows, rich in hits. Any-hit rate of the full collection: about 2.4%.
# HMGR II inh: blocks class II HMG-CoA reductase of Enterococcus faecalis; purified E. faecalis HMGR, NADPH absorbance 340 nm kinetic; inhibition, % at 10 µM; hit rate 0.41% among 190,000; AID 1066;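 active = inhibition above a set limit, the median over all tested compounds plus 3 SD, cut at about 9.5% in these data; inconclusive = no clear call, values can overlap the other calls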;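 also: enzyme runs in reverse so mevalonate oxidation gives rising NADPH absorbance; 0% = complete reaction with DMSO and 100% = background rate lacking mevalonate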
# PHOSPHO1 inh: inhibitors of human PHOSPHO1 phosphatase; Q8TCT1; recombinant PHOSPHO1, absorbance phosphatase assay; inhibition, % at 13.3 µM; hit rate 1.1% among 290,000; AID 1565; in the data active = inhibition above about 60%
# PABP polyA inh: blocks human PABP binding to poly(A) RNA. P11940. fluorescence polarization. calls only at 35 µM. hit rate 1% among 290,000. AID 2014;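 also: calls also rest on retests at 20 µM and on dose response follow-up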
# Target sequence (P11940 whole entry, looked up): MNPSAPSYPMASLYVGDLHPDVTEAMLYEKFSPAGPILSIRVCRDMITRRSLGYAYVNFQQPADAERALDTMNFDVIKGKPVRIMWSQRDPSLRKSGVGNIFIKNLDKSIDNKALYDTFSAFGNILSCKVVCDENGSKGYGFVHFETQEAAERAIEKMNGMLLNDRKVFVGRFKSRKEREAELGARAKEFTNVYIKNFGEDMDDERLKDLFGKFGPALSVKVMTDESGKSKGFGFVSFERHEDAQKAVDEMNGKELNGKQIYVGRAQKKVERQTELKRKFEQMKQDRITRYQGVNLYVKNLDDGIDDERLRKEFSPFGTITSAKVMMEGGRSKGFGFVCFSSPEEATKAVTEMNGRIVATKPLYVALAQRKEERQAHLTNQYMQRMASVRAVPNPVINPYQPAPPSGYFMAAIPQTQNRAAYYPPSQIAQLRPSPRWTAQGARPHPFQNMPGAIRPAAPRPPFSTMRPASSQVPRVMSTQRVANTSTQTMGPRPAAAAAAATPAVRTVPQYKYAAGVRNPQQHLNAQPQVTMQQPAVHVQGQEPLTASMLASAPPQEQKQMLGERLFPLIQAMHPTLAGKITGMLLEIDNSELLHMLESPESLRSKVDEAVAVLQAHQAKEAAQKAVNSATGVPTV
# eIF4H FP inh: inhibitors of RNA binding by human eIF4H. inhibition, % at 35 µM. eIF4H fluorescence polarization binding assay. hit rate 0.94% among 290,000. AID 2012;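 also: calls also rest on retests at 20 µM and on dose response follow-up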
# PABP1 MLLE inh: blocks PAM2 peptide binding to the PABP1 MLLE domain; hit rate 0.36% among 360,000; inhibition, % at 20 µM; AID 588489; P11940; GST-MLLE / FITC-PAM2 fluorescence polarization; in the data active = inhibition above about 35%, passing the limit was not always enough;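 also: plate controls were DMSO wells with GST-MLLE for no effect and wells lacking GST-MLLE protein for full effect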
# * hit, by the source's call; i = inactive; ? = inconclusive; nt = not tested or not shown; + = active, no number. Unless noted, no rule for the calls is given here.
SMILES,HMGR II inh,PHOSPHO1 inh,PABP polyA inh,eIF4H FP inh,PABP1 MLLE inh
COc1ccc2c3c(cccc13)N(C)N=C2C,-2.5,25.7,?,100.1*,94.6*
NC(=O)c1cc([N+](=O)[O-])ccc1NCCN1C(=O)c2ccccc2C1=O,0.0,-25.8,i,0.7,nt
S=c1nc(Cc2ccccc2)[nH]c2ccccc12,nt,-37.5,i,9.8,14.5
O=c1oc2cc(O)c(Cl)cc2c2ccccc12,-4.2,-6.7,i,-2.4,4.0
COc1ccc(OC)c(N(CC(=O)Nc2ccc3c(c2)OCO3)S(=O)(=O)c2ccccc2)c1,-3.1,-10.0,i,-1.1,5.0
COc1cccc(-n2c(SCC(N)=O)nc3ccccc3c2=O)c1,1.0,47.6,i,58.2*,-70.0
Cc1cc(-c2ccco2)c(C#N)c2nc3ccccc3n12,2.2,14.1,+,88.4*,16.0
CCCOc1ccc(N2C(=O)CC(NNC(=O)c3ccc(COc4ccccc4)o3)C2=O)cc1 (stereo not given),0.5,-2.4,+,-9.2,11.8
CCC(C(=O)OC)n1c(-c2ccccc2)nc2ccccc2c1=O (stereo not given),12.0*,6.1,i,2.0,20.8
CN(C)S(=O)(=O)n1cc(/C=C(\NC(=O)c2ccccc2Cl)C(=O)NCCCN2CCOCC2)c2ccccc21,nt,42.6,i,-3.0,-2.2
Cc1snc(SCC(=O)c2ccc(Cl)cc2)c1C#N,-1.5,83.9*,i,-0.5,27.3
COc1ccc2cc(C3NC(=O)c4ccccc4N3)c(Cl)nc2c1 (stereo not given),18.9*,-5.1,i,6.3,8.7
Cc1cccc2nc(CNC(=O)C3CCC(=O)N(Cc4ccccc4F)C3)cn12 (stereo not given),nt,18.5,i,-13.8,4.5
COc1ccc(-n2c(SCC(=O)NCC3CCCO3)nc3ccccc32)cc1 (stereo not given),-6.0,77.7*,i,77.6,-62.3
CNCc1cc(Br)c(OCC(=O)Nc2ccccc2OC)c(OC)c1,3.2,-18.1,i,6.8,6.8
C=CS(=O)(=O)c1c2cc(OC)ccc2nc2ccc(OC)cc12,nt,nt,nt,nt,86.2
N#C/C(=C\c1ccccc1[N+](=O)[O-])C(=O)NC1CCCCC1,1.1,8.4,i,-1.2,54.7*
Cn1c(COc2ccc(F)cc2)nnc1SCC(=O)NC1CC1,nt,41.4,i,5.7,-9.1
Clc1ccccc1-c1nn2c(-c3ccncc3)nnc2s1,-5.6,71.8*,i,0.5,23.9
CCc1n(CC(O)COC2CCCCC2)c2ccccc2[n+]1C (stereo not given),-5.4,30.4,+,1.4,-93.8
Cc1ccc2nc(-c3ccc(N4C(=NC(=O)CCC(=O)O)SC5CS(=O)(=O)CC54)cc3)sc2c1 (stereo not given),-6.4,-13.9,+,69.5*,-10.2
O=C(Nc1cccc(S(=O)(=O)NC2=NCCC2)c1)c1cn(-c2ccccc2)nc1-c1ccc(F)cc1,nt,nt,nt,nt,-5.2
Cc1cc(C(=O)CC#N)c(C)n1-c1ccc(OC(F)F)cc1,-2.9,6.3,i,8.0,-10.7
O=C(NNS(=O)(=O)c1ccc(F)cc1)c1ccc(S(=O)(=O)N2CCCCC2)cc1,-1.9,-5.1,i,+,3.5
Nc1cc(=O)[nH]c(SCC(=O)N2CCC(Cc3ccccc3)CC2)n1,nt,nt,nt,nt,-35.0
SMILES,HMGR II inh,PHOSPHO1 inh,PABP polyA inh,eIF4H FP inh,PABP1 MLLE inh
Cc1cc(NS(=O)(=O)c2ccc(NC(=O)CCCOc3cccc(C)c3C)cc2)no1,nt,41.4,i,1.3,-0.8
CCSc1nc(N2CCOCC2)c2c(c1C#N)CC(C)(C)N(C)C2,1.4,21.4,i,96.2,14.6
O=C(CCCOc1ccccc1)Nc1cccc(S(=O)(=O)N2CCCCCC2)c1,nt,nt,nt,nt,2.7
COc1c(C)cc(C(=O)C2CCCN(Cc3cccc4nccnc34)C2)cc1C (stereo not given),-6.4,35.4,i,1.3,-9.8
COC(=O)CSC1=C(C#N)C(c2ccc3c(c2)OCO3)C2=C(CCCC2=O)N1 (stereo not given),2.4,66.4*,i,-0.2,-19.5
CN(C)CC#Cc1cccc(-c2nc(C(=O)O)cc3c2[C@@H](CCO)N(S(=O)C(C)(C)C)C3)c1 (stereo not given in full),nt,nt,nt,nt,6.0
COC(=O)C1=C(C)N(Cc2ccccc2)C(=NCCc2ccccn2)N[C@H]1c1cccc(F)c1,nt,-131.4,+,23.6*,-77.0
Cc1ccc(-c2n[nH]c(=S)n2C)cc1,nt,93.5*,i,-8.6,-8.3
Cc1cccc(-c2nnc(SCc3ccc(C#N)cc3)n2Cc2ccco2)c1,-2.0,64.4*,i,3.6,-73.5
Cc1nnc(N2CCOCC2)c2nn(-c3ccccc3)c(C)c12,-5.3,-8.2,i,-0.7,-29.4
CCCC(=O)OCCNc1cc(SCc2ccco2)c2nonc2c1[N+](=O)[O-],0.4,9.1,+,79.7*,31.4
COCc1cc(C)nc(OCC(=O)N/N=C/c2ccco2)c1C#N,-1.6,-12.2,i,9.7,-4.4
CSc1ccccc1NC(=O)CN(C)CC(=O)Nc1ccccc1N1CCOCC1,-3.7,4.4,i,+,-4.6
COc1ccc(C(=O)Nc2ccc([N+](=O)[O-])cn2)c(OC)c1,-0.9,1.1,i,-4.5,0.3
Cc1ccc(Sc2ncccc2COC(=O)NC(C)C)cc1,-1.1,39.7,+,+,-13.7
CCCCSc1nnc2c(n1)OC(C(=O)c1ccccc1)Nc1ccccc1-2 (stereo not given),-5.7,90.2*,i,6.3,nt
CCOC(=O)N1CCC(Nc2nc3ccccc3n3nnnc23)CC1,0.0,-6.6,+,?,7.7
CCn1c(=N)c(S(=O)(=O)c2ccc(Cl)cc2)cc2c(=O)n3ccccc3nc21,-2.5,-10.2,+,83.1*,nt
CCOCCCNCc1ccc(OCC(=O)N2CCOCC2)c(OC)c1,-7.3,60.0*,i,-6.9,8.7
CC(=O)c1cccc(NC(=S)NC(=O)c2cccc(Cl)c2)c1,-2.0,-16.4,i,3.0,26.2
CN(c1ccccc1)S(=O)(=O)c1cccc(NC(=O)c2ccc(Cl)c([N+](=O)[O-])c2)c1,nt,nt,nt,nt,5.5
CN(Cc1ccc(F)cc1)C(=O)c1ccc2c(c1)NC(=O)CS2,11.8*,24.7,i,-1.3,0.9
S=c1[nH]nc(-c2cccnc2)n1/N=C/C=C/c1ccccc1,0.5,67.4*,i,-9.2,-40.0
c1ccc2c(c1)CCCN2Cc1nnc2n1CCCCC2,-3.8,22.9,+,60.6*,78.1
Cc1cc(C(=O)NNC(=S)NC(=O)/C=C/c2ccccc2Cl)n[nH]1,-1.4,93.6*,i,12.5,31.7
O=C(CC1C(=O)NCCN1Cc1c(F)cccc1Cl)NCCCN1CCCC1=O (stereo not given),nt,-14.2,i,5.9,-8.1
c1ccc(Cc2nnc3sc(-c4ccncc4)nn23)cc1,-10.1,79.6*,i,-0.6,42.0*
CCCCN1C(=O)C(C(=O)OCc2ccccc2)CC2=C1CCCC2=O (stereo not given),nt,nt,nt,nt,-2.0
COc1ccc2c(c1)c(=O)oc1c(C)c(OCc3ccc(C(=O)O)cc3)ccc12,nt,28.0,i,70.3,1.3
Nc1nc2ncc(C(=O)c3cc(Cl)cc(Cl)c3O)cc2s1,nt,24.6,i,88.7*,-9.8

# Source: PubChem
